# The source made the active and inactive calls.
# Assays:
# [1] = biological target: Albumin (Bos taurus) (UniProt P02769); assay: compounds binding labelled BSA control protein – biochemical, small-molecule microarray, Alexa647 label, 635/667 nm fluorescence, artefact control for SMM control protein annotation, profiling panel (AID 1118); conditions: BSA-A647 binding, fluorescence 635 nm, higher = more signal;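 note: score merges 667 nm emission intensity and signal-to-noise per printed compound spot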
# [2] = probe aXIP binding to arrayed compounds – biochemical, NeuroSMM set, 635/667 nm fluorescence, primary screen (AID 1119); conditions: small-molecule microarray, higher = more signal, called active from +8 up or from −8 down;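 note: probe is the protein aXip251-270 applied at 1 µg/mL to compound-printed slides; binding of probe to printed compounds measured as 667 nm fluorescence plus signal to noise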
# [3] = probe aNOTCH3 binding on compound microarray – biochemical, small-molecule microarray, 635/667 nm fluorescence, primary screen (AID 1120); conditions: higher = more signal;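 note: probe is a biotin-tagged antibody raised against NOTCH3 rather than NOTCH3 protein; score merges spot fluorescence near 667 nm with spot signal to noise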
# [4] = probe aNOTCH2 binding on compound microarray – biochemical, small-molecule microarray, 635/667 nm fluorescence, primary screen (AID 1121); conditions: higher = more signal;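 note: score merges feature fluorescence read at 667 nm with its signal to noise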
# [5] = biological target: Carbonic anhydrase 2 (Homo sapiens) (UniProt P00918); assay: compounds binding carbonic anhydrase 2 – biochemical, small-molecule microarray, Alexa647-labelled CAII, profiling panel (AID 1122); conditions: CAII-A647 binding fluorescence, higher = more signal
# [6] = COS7 lysate on small-molecule microarray, probe aHis, 635 nm (AID 1123); conditions: COS7 cell lysate, fluorescence, higher = more signal;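 note: z-score combines 667nm fluorescence intensity with signal-to-noise per printed compound spot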
# [7] = probe aLAP1 signal on lysate-treated microarray – cell lysate, small-molecule microarray, COS7 lysate, primary screen (AID 1124); conditions: probe aLAP1, fluorescence, higher = more signal;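 note: lysate comes from COS7 cells expressing LAP1 and is applied at 0.3 µg/mL; score merges spot fluorescence near 667 nm with signal-to-noise over triplicate slides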
# [8] = system: Sam68 (KHDRBS1); assay: compounds binding KHDRBS1 protein – biochemical, small-molecule microarray, 635 nm fluorescence, primary screen (AID 1125); conditions: higher = more signal;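 note: score merges 667 nm channel intensity with signal to noise over triplicate slides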
# [9] = system: Chordin-like protein 2 (CHRDL2); assay: compounds binding chordin-like 2 – biochemical, small-molecule microarray, 635 nm fluorescence, primary screen (AID 1126); conditions: fluorescence 635 nm, higher = more signal;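 note: printed compound slides probed with Chrdl2 protein at 4 µg/mL for 1 h at 4 C; score merges 667 nm emission intensity with signal to noise over three replicate slides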
# [10] = biological target: Concanavalin-A (Canavalia ensiformis) (UniProt P02866); assay: compounds binding concanavalin A lectin – biochemical, small-molecule microarray, Alexa647 label, 635 nm, artefact control for SMM control protein annotation, primary screen (AID 1127); conditions: ConA-A647 binding fluorescence, higher = more signal;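 note: z combines 667 nm emission intensity with signal-to-noise across three replicate slides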
# [11] = compounds binding Alexa647 anti-His antibody – biochemical, small-molecule microarray, 635 nm fluorescence, artefact control for SMM control protein annotation, primary screen (AID 1128); conditions: higher = more signal;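 note: score merges feature fluorescence with signal-to-noise for each printed compound spot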
# [12] = system: Human papillomavirus type 1a E7 protein (residues 1-88); assay: HPV1a E7 small-molecule binders, primary screen, biochemical, small-molecule microarray, residues 1-88, 635 nm (AID 1129); conditions: small-molecule microarray binding, fluorescence 635 nm; higher = more signal
# [13] = biological target: Focal adhesion kinase 1 (Homo sapiens) (UniProt Q05397); assay: PTK2 protein binding on printed compound slides – biochemical, small-molecule microarray, 635/667 nm fluorescence, BSA, DTT, primary screen (AID 1130); conditions: 635 nm fluorescence, higher = more signal;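 note: composite of spot emission at 667 nm and signal to noise over triplicate slides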
# [14] = system: Fibrinogen (Alexa647-labelled); assay: Alexa647-fibrinogen binding to printed small molecules – biochemical, small-molecule microarray, 635/667 nm fluorescence, artefact control for SMM control-protein annotation, profiling panel (AID 1131); conditions: fibrinogen-A647 binding fluorescence, higher = more signal;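 note: z-score merges 667 nm fluorescence with per-spot signal-to-noise over triplicate slides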
# [15] = biological target: Follistatin (Homo sapiens) (UniProt P19883); assay: FST protein binding to printed compounds – biochemical, small-molecule microarray, 635/667 nm fluorescence, primary screen (AID 1132); conditions: 635 nm fluorescence, higher = more signal
# [16] = biological target: Fibroblast growth factor 2 (Homo sapiens) (UniProt P09038); assay: basic fibroblast growth factor binding to printed compounds – biochemical, small-molecule microarray, 635/667 nm fluorescence, primary screen (AID 1133); conditions: FGF2, fluorescence 635/667, higher = more signal
# [17] = JC-1 mitochondrial potential readout, lung cancer cells – cell-based, A549, JC-1 fluorescence, basal, 24 h, 100 nL, profiling panel (AID 1138); conditions: higher = more signal;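 note: A549 lung adenocarcinoma cells under basal conditions with no added stimulus; test concentration not given here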
# [18] = system: Lefty1; assay: Lefty1 protein binding to printed compounds – biochemical, small-molecule microarray, 635/667 nm fluorescence, primary screen (AID 1139); conditions: fluorescence 635/667, higher = more signal
# [19] = system: wheat germ agglutinin (Triticum aestivum), Alexa647-labelled; assay: Alexa647-WGA lectin binding to printed small molecules – biochemical, small-molecule microarray, 635/667 nm fluorescence, artefact control for SMM control-protein annotation, profiling panel (AID 1140); conditions: WGA-A647 binding, 635 nm fluorescence, higher = more signal;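 note: score merges 667 nm feature emission with signal to noise over triplicate slides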
# [20] = biological target: Luciferin 4-monooxygenase (Photinus pyralis) (UniProt P08659); assay: inhibition of purified Photinus pyralis luciferase – biochemical, luminescence, purified enzyme, 2006 set, primary screen (AID 1141); conditions: purified firefly luciferase, SteadyGlo luminescence, 30 min; higher = more signal, called active from +8 up or from −8 down;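 note: cell-free assay with purified firefly luciferase at 100 ng per well in PBS; test concentration not given here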
# Luciferin 4-monooxygenase (Photinus pyralis), sequence (P08659 whole entry, looked up): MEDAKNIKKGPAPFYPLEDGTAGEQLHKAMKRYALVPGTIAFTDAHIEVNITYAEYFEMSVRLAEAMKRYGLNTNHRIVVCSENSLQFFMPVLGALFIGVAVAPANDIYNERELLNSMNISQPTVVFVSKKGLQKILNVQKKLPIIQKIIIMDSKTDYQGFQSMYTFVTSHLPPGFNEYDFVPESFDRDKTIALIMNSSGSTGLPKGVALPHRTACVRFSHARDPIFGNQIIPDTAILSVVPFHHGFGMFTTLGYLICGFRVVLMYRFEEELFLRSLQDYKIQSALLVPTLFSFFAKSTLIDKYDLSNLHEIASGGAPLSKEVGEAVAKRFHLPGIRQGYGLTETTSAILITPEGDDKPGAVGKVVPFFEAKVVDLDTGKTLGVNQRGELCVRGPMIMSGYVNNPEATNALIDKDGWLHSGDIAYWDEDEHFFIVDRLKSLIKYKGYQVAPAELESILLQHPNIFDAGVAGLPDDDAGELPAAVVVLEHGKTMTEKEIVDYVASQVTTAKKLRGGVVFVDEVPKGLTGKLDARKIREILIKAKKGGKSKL
# Concanavalin-A (Canavalia ensiformis), sequence (P02866 whole entry, looked up): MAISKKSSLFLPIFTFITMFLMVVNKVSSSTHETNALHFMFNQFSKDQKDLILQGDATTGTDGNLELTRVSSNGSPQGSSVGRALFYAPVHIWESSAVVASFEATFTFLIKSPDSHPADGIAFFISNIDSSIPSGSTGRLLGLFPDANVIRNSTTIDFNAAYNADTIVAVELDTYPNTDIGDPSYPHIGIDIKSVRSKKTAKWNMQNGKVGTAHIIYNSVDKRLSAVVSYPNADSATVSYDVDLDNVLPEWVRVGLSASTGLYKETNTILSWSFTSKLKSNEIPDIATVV
# Albumin (Bos taurus), sequence (P02769 whole entry, looked up): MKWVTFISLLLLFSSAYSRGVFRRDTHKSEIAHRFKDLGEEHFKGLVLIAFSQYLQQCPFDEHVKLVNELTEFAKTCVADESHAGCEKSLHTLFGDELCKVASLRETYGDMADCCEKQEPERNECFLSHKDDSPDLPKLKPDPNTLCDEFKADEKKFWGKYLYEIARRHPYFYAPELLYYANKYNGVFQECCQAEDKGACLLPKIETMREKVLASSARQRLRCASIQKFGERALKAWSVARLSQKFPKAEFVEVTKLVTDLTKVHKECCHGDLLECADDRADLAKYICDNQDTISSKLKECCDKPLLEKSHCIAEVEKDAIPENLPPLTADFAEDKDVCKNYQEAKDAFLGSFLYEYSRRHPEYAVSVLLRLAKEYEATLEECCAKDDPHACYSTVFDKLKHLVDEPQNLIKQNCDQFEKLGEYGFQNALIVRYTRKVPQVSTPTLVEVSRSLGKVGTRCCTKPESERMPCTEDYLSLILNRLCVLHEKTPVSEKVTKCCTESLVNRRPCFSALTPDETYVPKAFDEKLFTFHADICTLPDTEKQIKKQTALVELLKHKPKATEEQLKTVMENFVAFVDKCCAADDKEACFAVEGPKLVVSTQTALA
# Focal adhesion kinase 1 (Homo sapiens), sequence (Q05397 whole entry, looked up): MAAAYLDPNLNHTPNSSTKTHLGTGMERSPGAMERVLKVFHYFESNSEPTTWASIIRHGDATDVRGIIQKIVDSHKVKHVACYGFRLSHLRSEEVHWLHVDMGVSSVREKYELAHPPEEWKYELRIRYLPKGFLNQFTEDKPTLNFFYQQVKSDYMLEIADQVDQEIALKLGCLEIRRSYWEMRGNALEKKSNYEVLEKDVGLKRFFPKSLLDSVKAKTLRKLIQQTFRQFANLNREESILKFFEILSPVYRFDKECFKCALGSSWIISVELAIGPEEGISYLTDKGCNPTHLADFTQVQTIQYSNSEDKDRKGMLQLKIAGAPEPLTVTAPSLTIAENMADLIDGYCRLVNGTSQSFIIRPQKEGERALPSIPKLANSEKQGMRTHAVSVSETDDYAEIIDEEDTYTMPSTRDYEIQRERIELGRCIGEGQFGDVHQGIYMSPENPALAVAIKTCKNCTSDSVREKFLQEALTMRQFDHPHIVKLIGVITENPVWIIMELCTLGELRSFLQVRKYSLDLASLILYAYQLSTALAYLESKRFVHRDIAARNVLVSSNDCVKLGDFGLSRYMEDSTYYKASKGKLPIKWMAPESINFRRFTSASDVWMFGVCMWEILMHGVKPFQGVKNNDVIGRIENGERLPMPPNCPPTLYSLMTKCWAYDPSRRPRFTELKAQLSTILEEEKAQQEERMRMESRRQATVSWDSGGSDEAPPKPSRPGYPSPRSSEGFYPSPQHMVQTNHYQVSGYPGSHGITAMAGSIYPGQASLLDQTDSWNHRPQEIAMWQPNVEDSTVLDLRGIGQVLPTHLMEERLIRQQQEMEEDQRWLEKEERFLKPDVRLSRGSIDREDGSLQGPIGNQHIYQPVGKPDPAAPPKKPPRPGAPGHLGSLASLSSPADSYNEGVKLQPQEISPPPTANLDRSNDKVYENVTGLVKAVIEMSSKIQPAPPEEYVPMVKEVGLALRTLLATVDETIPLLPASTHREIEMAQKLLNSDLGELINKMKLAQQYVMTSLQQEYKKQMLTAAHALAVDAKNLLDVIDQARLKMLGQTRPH
# Fibroblast growth factor 2 (Homo sapiens), sequence (P09038 whole entry, looked up): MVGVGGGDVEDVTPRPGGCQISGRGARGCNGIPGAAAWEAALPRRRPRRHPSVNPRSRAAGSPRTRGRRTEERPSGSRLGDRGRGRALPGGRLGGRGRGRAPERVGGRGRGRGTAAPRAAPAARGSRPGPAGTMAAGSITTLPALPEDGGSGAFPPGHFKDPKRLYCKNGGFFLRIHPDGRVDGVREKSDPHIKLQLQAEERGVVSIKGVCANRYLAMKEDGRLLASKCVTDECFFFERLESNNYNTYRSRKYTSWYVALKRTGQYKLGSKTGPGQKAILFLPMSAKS
# Follistatin (Homo sapiens), sequence (P19883 whole entry, looked up): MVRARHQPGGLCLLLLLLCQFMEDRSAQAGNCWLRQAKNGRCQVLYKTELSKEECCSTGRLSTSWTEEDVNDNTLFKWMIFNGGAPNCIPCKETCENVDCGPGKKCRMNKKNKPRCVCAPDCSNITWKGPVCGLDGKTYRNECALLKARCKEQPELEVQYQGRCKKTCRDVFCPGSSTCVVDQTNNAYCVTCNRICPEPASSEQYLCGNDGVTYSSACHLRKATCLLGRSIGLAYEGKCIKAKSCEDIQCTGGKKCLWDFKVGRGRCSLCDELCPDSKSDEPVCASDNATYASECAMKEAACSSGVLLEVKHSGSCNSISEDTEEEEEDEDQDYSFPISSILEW
SMILES,composite z-score [1],composite Z-score [2],composite z-score [3],composite z-score [4],composite z-score [5],composite z-score [6],composite z-score [7],composite z-score [8],composite z-score [9],composite z-score [10],composite z-score [11],composite z-score [12],composite z-score [13],composite z-score [14],composite z-score [15],composite z-score [16],z-score [17],composite z-score [18],composite z-score [19],z-score [20]
O=C1C2C=CC(C(O)c3ccc([N+](=O)[O-])cc3)N(Nc3ccccc3)C2C(=O)N1c1ccccc1 (stereo not given),0.822,-0.0589 (inactive),0.261,-0.0591,0.77,1.42,-0.163,0.594,-0.225,0.49,0.175,0.976,1.38,1.02,0.544,-0.239,-0.467,0.27,0.611,-0.284 (inactive)
COc1ccc([Si](C)(C)[C@H]2[C@H](CCO)O[C@@]3(C(=O)N(Cc4ccccc4)c4ccc(N(C=O)c5ccccc5)cc43)[C@@H]2C)cc1,0.717,-0.328 (inactive),0.0576,-0.0984,0.189,0.929,0.0964,0.936,-0.0384,1.02,0.359,0.644,0.274,0.605,0.919,0.25,0.821,1.01,0.153,0.457 (inactive)
CN(C)C(=O)[C@]1(Cc2ccccc2CN=[N+]=[N-])N=C(c2ccc(OCCCO)cc2)O[C@@H]1c1ccccc1N=[N+]=[N-],0.873,-0.118 (inactive),-0.155,-0.153,0.58,2.68,-0.339,1.3,-0.534,1.07,0.266,1.23,0.977,1.02,1.18,-0.0347,0.568,-0.136,1.12,-9.41 (active)
CCCCN1CC=CC23O[C@@H]4C=CCOC(=O)[C@@H]4[C@H]2C(=O)N(C(CO)C(C)C)[C@@H]3C1=O (stereo not given in full),-0.709,-0.0632 (inactive),-0.279,-0.14,0.321,-0.665,-0.304,-0.616,-0.0407,-0.868,-1.13,-0.663,-0.813,-0.328,0.389,0.126,0.406,-0.12,-0.708,-0.606 (inactive)
CCCC[C@H]1OB(O)C[C@H]2C1=C(COC)C[C@H]1C(=O)C=CC(=O)[C@H]12,-0.183,0.727 (inactive),0.029,0.144,-0.104,-0.279,-0.236,0.684,0.676,0.486,0.51,0.215,-0.0157,0.287,0.865,0.32,0.777,0.96,0.106,-3.03 (inactive)
C=CCC(OC(C)=O)[C@@H]1[C@@H](N(Cc2cc3ccccc3o2)C(=O)Cc2ccc(OC)cc2)c2cc(OCCCO)ccc2N1C(=O)Cc1ccc(OC)cc1 (stereo not given in full),-0.477,-0.188 (inactive),-0.0711,-0.153,0.426,-0.188,0.107,-0.0765,0.208,-0.395,0.69,-0.406,0.517,0.712,0.726,0.171,-0.411,-0.0035,0.67,0.244 (inactive)
COC(=O)[C@H](Cc1ccc(O)cc1)N1CC2=CCCC=C[C@@H]2[C@H]1[C@H](O)Cc1ccccc1,0.293,-0.223 (inactive),-0.0319,-0.0772,0.669,0.16,-0.0126,-0.163,0.706,0.295,0.0409,-0.24,-0.0148,0.92,0.359,0.348,-0.934,0.58,0.216,-1.63 (inactive)
COCCOC(=O)N1C(=O)[C@@]2(c3cc(C#CC4(O)CCCCCC4)ccc31)[C@H](c1ccc(OCCO)cc1)N1[C@H](c3ccccc3)[C@H](c3ccccc3)OC(=O)[C@H]1[C@@H]2C(N)=O,0.119,0.189 (inactive),0.0876,-0.0907,0.3,0.615,0.519,1.3,0.986,1.17,1.43,1.15,0.528,0.892,1.38,1.55,-1.27,1.38,0.613,-0.608 (inactive)
[N-]=[N+]=NCc1ccccc1C[C@]1(C(=O)O)COC(c2ccc(OCCCO)cc2)=N1,0.748,-0.496 (inactive),-0.0525,-0.14,0.805,-0.0577,-0.369,-0.91,-2.26,-0.927,-0.615,-1.13,-0.217,-2.49,-0.21,-0.855,-0.103,-0.212,-0.0491,-0.536 (inactive)
C=CCC(OC(C)=O)[C@@H]1[C@@H](N(Cc2ccc(-c3ccccc3)cc2)C(=O)c2cccc3ccccc23)c2cc(OCCCO)ccc2N1C(=O)c1ccc2ccccc2c1 (stereo not given in full),0.002,-0.124 (inactive),-0.0377,-0.0368,0.0991,0.116,0.0105,0.263,-0.52,-0.31,-0.173,0.216,0.529,0.728,0.424,-0.198,0.248,0.243,0.104,0.209 (inactive)
CC(=O)n1cc(C(O)C2C=CC3C(=O)N(c4ccccc4)C(=O)C3N2Nc2ccccc2F)c2ccccc21 (stereo not given),0.332,0.169 (inactive),-0.189,-0.162,0.754,1.84,0.386,0.505,-0.997,0.76,1.01,0.726,0.251,1.02,-1.04,-0.89,-1.16,-0.274,0.0832,1.34 (inactive)
C=CCC(OC(C)=O)[C@@H]1[C@@H](N(Cc2cc3ccccc3o2)C(=O)c2cccc3ccccc23)c2cc(OCCCO)ccc2N1C(=O)c1ccc2ccccc2c1 (stereo not given in full),0.163,-0.73 (inactive),-0.0647,-0.0906,0.229,0.542,-0.177,-0.0368,0.556,-0.259,-0.0596,-0.566,0.11,-0.262,0.65,0.133,-0.0697,0.203,-0.0449,0.131 (inactive)
O=C1C2C=CC(C(O)c3cccs3)N(Nc3ccccc3)C2C(=O)N1c1ccccc1 (stereo not given),0.21,0.353 (inactive),0.0864,-0.0731,0.787,-0.0142,-0.646,-0.0232,0.568,0.0148,-0.0476,-0.741,0.948,0.183,0.761,-0.473,-0.4,-0.289,0.253,-0.802 (inactive)
CCCCN1CC=CC23O[C@@H]4C=CCOC(=O)[C@@H]4[C@H]2C(=O)N(CCO)[C@@H]3C1=O (stereo not given in full),-0.852,-0.483 (inactive),0.177,-0.185,0.85,-0.291,-0.217,-0.779,-1.68,-1.09,-0.211,-0.629,-0.681,-0.717,-1.06,-1.39,0.0309,-1.45,-1.29,0.0308 (inactive)
COc1ccc(CCNC(=O)[C@@]2(Sc3ccc(C)cc3)CC(=O)N(Cc3cc(C(F)(F)F)cc(C(F)(F)F)c3)[C@@H]2c2ccc(CO)cc2)cc1,-0.391,-0.669 (inactive),-0.352,0.118,0.711,1.16,0.538,-1.13,-2.73,-3.06,-0.588,-1.49,-0.545,-1.07,-1.83,-2.57,-0.138,-1.25,0.0191,-0.877 (inactive)
COC(=O)c1c(CC[C@@H](CO)NC(=O)N[C@@H](Cc2ccccc2)Cn2cc(-c3cncn3C)nn2)oc(C(C)=O)c1C(=O)OC,0.979,0.047 (inactive),0.212,-0.144,0.648,1.95,0.512,1.21,-0.722,1.07,0.579,0.873,-0.179,0.107,1.01,-0.0088,-0.691,0.847,0.391,0.879 (inactive)
C[C@H]1NC(=O)C([C@@H](C)OCc2ccccc2)NC(=O)[C@@]23C(=O)N[C@@H](Cc4ccccc4)C2[C@H](C)[C@@]2(C)O[C@H]2C3/C=C/C/C=C\CNC1=O (stereo not given in full),-0.224,-0.211 (inactive),-0.136,-0.177,0.661,0.234,-0.0311,-0.204,0.601,-0.401,0.296,-0.728,-0.235,-0.394,0.425,0.545,0.919,0.459,-0.682,-1.02 (inactive)

# — PubChem BioAssay
